Assay results reported in PubChem BioAssay AID485297 (National Center for Advancing Translational Sciences (NCATS), 2010).
Out of some 320,000 compounds screened, about 9,100 (2.8%) were called active. Roughly 3% stayed inconclusive and do not appear here. Calls follow the shape of the dose curve; as a rule, active = well fitted activation curve with a large enough effect; inconclusive = small, poorly fitted or top-dose-only effect; inactive = no such curve, though single readings can be large or run the other way. This excerpt belongs to a sample that is enriched for actives.

test: qHTS Assay for Rab9 Promoter Activators; details: Huh7 Rab9 promoter-luciferase reporter, luminescence, 24 h; series mostly up to 9.22 µM; also: nearly all actives have a fitted effect of over 60% in size
Procedure, shortened: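 Luminescence from Amplite-detected luciferase (10 minutes, ambient) reports Rab9 promoter activation. Before that, stable Rab9-luciferase Huh7 cells (1500/well, reduced-serum OP-MEM I plus 10% FBS) were exposed to compound for 24 hours at 37C.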
Potency is read from the fitted curve at half-maximal effect.

Potency, inactive:
CCOC(=O)c1ccc(NC(=O)C2CC(=O)N(c3ccc4c(c3)OCCO4)C2)cc1 (stereo not drawn)
COc1cc(OC)cc(-c2c(-c3cccs3)c3cc(-c4ccc(OC)nc4)ccc3n2C)c1
COc1cc2ccccc2cc1C(=O)Nc1ccc(NC(=O)c2cccs2)cc1
O=C(Nc1cccnc1Cl)c1cc(-c2ccccc2O)on1
Cc1ccc(S(=O)(=O)N2CCCCC2)cc1NC(=O)c1cccnc1
CCc1ccc(C(=O)N2CCN(S(=O)(=O)c3sc(C(=O)O)c(C)c3C(=O)O)CC2)cc1
CC1CC2C3CCC4=CC(=O)C=C[C@]4(C)[C@@]3(F)[C@@H](O)C[C@]2(C)[C@@]1(O)C(=O)CO (stereo partly drawn)
CCCc1ccc(OCCNC(=O)c2ccco2)cc1
COc1ccc(C(=O)OCC(=O)N2CC(=O)Nc3ccccc32)cc1Br
Cc1ccc(S(=O)(=O)N(C)C)cc1NC(=O)CN1c2cccc3cccc(c23)S1(=O)=O
O=C(NCCc1ccccc1)c1ccc2c(c1)N(Cc1ccccc1)CCS2
COC(=O)c1ccc(C(=O)NC2CC(C)(C)Cc3c2cnn3-c2ccc(F)cc2)nc1 (stereo not drawn)
COc1ccc(C2=NN(C(=O)CSc3nnnn3C)C(c3ccco3)C2)cc1 (stereo not drawn)
CCCNC(=O)CCc1c(C)nc2c(c(C)nn2-c2ccc(C)cc2)c1C
CC1Cc2ccccc2N1S(=O)(=O)c1cccc(C(=O)NCC(c2ccco2)N2CCCC2)c1 (stereo not drawn)
COc1ccc(/C=N/OCC(=O)N(Cc2ccccc2)c2ccccc2C(=O)O)cc1
CCOc1ccc(NC(=O)c2cccc3c2C(=O)N(CC2CCCO2)C3)cc1 (stereo not drawn)
CN1CCN(S(=O)(=O)c2cccc(C(=O)Nc3cccc(S(N)(=O)=O)c3)c2)CC1
Cc1c(NC(=O)CSc2nnc(-c3cccnc3)n2N)c(=O)n(-c2ccccc2)n1C
Oc1c(Br)cccc1/C=N/Nc1c(F)c(F)c(F)c(F)c1F
Cn1c(CC(=O)Nc2ccccc2)nnc1SCC(=O)c1ccccc1
C[C@@H]1NC(=O)[C@@]2(C)[C@@H](c3ccccc3)[C@H]3COc4ccccc4[C@@H]3N2C1=O
O=C(COC(=O)C1CC2CCCC(C1)C2=O)NC(=O)c1ccccc1 (stereo not drawn)
CCOC(=O)c1ccc(NC(=O)CNC(=O)c2ccco2)cc1
NC(=O)NC(CC(=O)NNC(=O)c1ccccn1)c1ccc(Cl)cc1 (stereo not drawn)
O=C(NCc1ccco1)c1cccn2c(=O)c3c4c(sc3nc12)CCCC4
CC(=O)N1CCOc2ccc(S(=O)(=O)N3CCC(C(=O)Nc4ccccc4F)CC3)cc21
O=C(Nc1cccc(-c2nc3ncccc3o2)c1)c1ccco1
CCC1=NN2C(=N)/C(=C/c3cc(C)n(-c4ccccc4)c3C)C(=O)N=C2S1
CC(=O)NC12CC3CC(C1)CC(C(=O)N1CCN(C(=O)c4ccco4)CC1)(C3)C2
CCN(CC(=O)NCc1cccs1)C(=O)/C=C/c1ccc(C)cc1
Cc1ccc(/C=C/C(=O)OCC(=O)NCc2ccc(Cl)cc2)o1
Cc1cccc(NC(=O)c2ccc3nsnc3c2)c1C
CCN(C(=O)CSc1ncnc2c1cnn2-c1ccccc1)C1CCS(=O)(=O)C1 (stereo not drawn)
CCNC(=O)N1CCN(S(=O)(=O)c2ccc3c(c2)OCCCO3)CC1
CCN(C(=O)CSc1nc(N)cc(=O)[nH]1)C1CCS(=O)(=O)C1 (stereo not drawn)
Cc1cccc(NC(=O)c2cccnc2Cl)n1
CN(Cc1ccccc1)C(=O)c1ccc(COc2ccccc2)cc1
O=C1C2C3C=CC(C3)C2C(=O)N1c1ccc(-c2nc3ccccc3c(=O)o2)cc1 (stereo not drawn)
CCN(CC(=O)Nc1ccc(OC)cc1)C(=O)c1ccc(Cl)c(S(=O)(=O)N2CCCC2)c1
COc1ccc(C(=O)NCc2nnc(SCCOc3ccccc3)n2C)cc1
O=C(Cn1c(-c2cncs2)nc2ccccc21)NC1CCCC1
CCCCN(CC)C(=O)c1ccccc1Oc1ccccc1
O=C(Nc1ccncc1)c1c(F)cccc1F
Cc1ccc(OCCC(=O)Nc2ccc(S(=O)(=O)Nc3nccs3)cc2)cc1
COc1ccc(C(=O)CSc2nnnn2C)c(OC)c1
COc1ccc(NC(=O)c2sc(N)nc2-c2ccccc2)cc1
CCOc1ccccc1/C=N/Nc1nc2ccccc2o1
O=C(c1cc(-c2ccc(F)cc2)on1)N1CCN(c2ccc(F)cc2)CC1
COc1ccc(N2CCN(C(=O)c3ccc4c(Cl)c5c(nc4c3)CCCC5)CC2)cc1
CN(c1ccccc1)S(=O)(=O)c1ccc(C(=O)NCCc2ccccc2)cc1
Cc1nc(-c2ccc([N+](=O)[O-])cc2)c(-c2ccccc2)o1
O=C(CSc1n[nH]c(-c2cccs2)n1)N1CCCCC1
Cc1noc(C)c1C(=O)NCC1COc2ccccc2O1 (stereo not drawn)
COc1ccc(C(=O)NC2CCN(C(=S)Nc3ccccc3)CC2)cc1
O=C(Nc1cccnc1Oc1ncnc2cc(Cl)ccc12)c1ccc(F)cc1
COc1cc(C(=O)NCC2(c3ccccc3)CCCC2)ccc1OC(C)C
CC(=O)c1c(C)[nH]c(C(=O)Nc2cc(S(=O)(=O)N(C)C)ccc2C)c1C
Cc1cc(C)cc(-c2nnc(SCC(=O)NC3CC3)o2)c1
COc1ccc2nc(N3CCN(C(=O)c4ccc([N+](=O)[O-])o4)CC3)sc2c1
CC1CCCCC1NC(=O)NC(=O)COC(=O)C1=NN(c2ccccc2)C(=O)CC1 (stereo not drawn)
CCOC(=O)c1cc2c(nc1NC(=S)Nc1ccccc1)CC(C)(CC)OC2 (stereo not drawn)
CC(C)(C)OC(=O)Nc1ccc([C@@H](NC(=O)OC(C)(C)C)C(=O)OC(C)(C)C)cc1
CC(=O)c1sc(NC(=O)C2=NN(c3ccccc3)C(=O)CC2)nc1C
COC(=O)c1ccc(/C=N\n2c(C)nnc2C)cc1
COc1ccccc1OCC(=O)Nc1c2c(nn1-c1ccc(F)cc1)CS(=O)(=O)C2
O=S(=O)(Nc1ccc(-n2cnnn2)cc1)c1ccc(Cl)cc1
O=C(COC(=O)c1ccc(O)cc1O)NNC(=O)c1cccs1
O=C(COC(=O)Cc1ccc(Br)cc1)Nc1ccc(N2CCOCC2)cc1
CCOc1ccc(/C=N/Nc2nncc(-c3ccccc3)n2)cc1OC
COc1ccc(C(=O)CSc2nnc(NC(=O)C3CC(=O)N(c4cccc(OC)c4)C3)s2)cc1 (stereo not drawn)
O=C(CSc1nc2ccccc2[nH]1)Nc1nc(-c2ccccc2)c(-c2ccccc2)o1
COc1ccc(Cc2nc3ccc(C(=O)N4CCC(N(C)C)C4)cc3o2)cc1 (stereo not drawn)
Nc1nnc(SCC(=O)NCC(=O)Nc2ccc(F)c(F)c2F)s1
CCN(CC(=O)Nc1cc(Cl)ccc1C)C(=O)CSCc1ccccc1
Cc1ccc(CC(=O)Nc2ccc(S(=O)(=O)N3CCOCC3)cc2)cc1C
CCN1C(=S)N[C@@H](c2cccc(C(F)(F)F)c2)C(C(=O)OC)=C1C
CCOC(=O)c1sc(NC(=O)c2sc(C)nc2C)nc1C
COc1ccc(S(=O)(=O)N2CCN(CC(=O)NCC3(N4CCOCC4)CCCCC3)CC2)cc1
CC1CCCC(C)N1C(=O)CSc1nnnn1C1CCCC1 (stereo not drawn)
Cc1cc(C(F)(F)F)nn1-c1nc(-c2ccco2)cc(C(F)(F)F)n1
Cn1nc(C(=O)OCC(=O)N(Cc2ccccc2)C(C)(C)C)c2ccccc2c1=O
CC(C)Oc1ccc(S(=O)(=O)N2CCOCC2)cc1NC(=O)C1CCCC1
CCC(=O)c1c[nH]c(C(=O)NCC2CCCO2)c1 (stereo not drawn)

Potency, active:
CC(C)(C)c1csc(NC2=NS(=O)(=O)c3ccccc32)n1 1260 nM
CC(C)C(=O)Nc1ccc2c(c1)oc1ccccc12 891 nM
Cc1ccc(OCc2nc3ccccc3n2C)cc1 1780 nM
Cc1ccc(-c2nc(C#N)c(NCCCn3ccnc3)o2)cc1 3980 nM
Cc1cc(OCc2cc(C(=O)NCc3cc(C(C)C)no3)no2)cc(C)c1Cl 1000 nM
Cc1cc(/C=C2/C(=N)N3C(=NC2=O)SN=C3S(C)(=O)=O)c(C)n1-c1ccccc1 3550 nM
COc1ccc(/C=C/c2noc(-c3ccccc3OC(C)=O)n2)cc1 2240 nM
Cc1ccc(-c2nc(COC(=O)c3c(C)noc3C)cs2)cc1 3550 nM
Cc1ccc(-n2c(SCC(=O)N3CCC(C(=O)O)CC3)nc3ccccc3c2=O)cc1C 2820 nM
CC(=NCc1ccco1)c1c(C(F)(F)F)[nH]n(-c2nc3ccccc3s2)c1=O 2000 nM
O=C(Nc1nc2ccccc2s1)c1ccc2c(c1)OCO2 316 nM
COc1ccc(-c2cn3ccsc3n2)cc1 708 nM
O=C(Nc1ccc2sc3ccccc3c(=O)c2c1)c1ccccc1Cl 2820 nM
O=C(NC1CCCC1)c1cc(-c2ccccc2)on1 2000 nM
c1ccc(-c2noc(-c3cccs3)n2)nc1 355 nM
O=C(Nc1ccc(Br)cn1)c1ccc([N+](=O)[O-])cc1Cl 2510 nM
O=C(Nc1ccc(NC(=O)c2cccs2)cn1)c1ccco1 316 nM
COc1ccc(C(=O)O/N=C(\N)c2ccccn2)cc1[N+](=O)[O-] 4470 nM
CNS(=O)(=O)c1ccc(NC(=O)Nc2ccc3c(c2)OCO3)cc1 3550 nM
CCCCOC(=O)c1[nH]c(C)c(C(=O)OC)c1C 2820 nM
COc1ccc(-c2nnc(SCC(=O)c3cccs3)o2)c(OC)c1 1120 nM
Cc1[nH]n(C(N)=S)c(=O)c1N=Nc1ccc(Cl)cc1Cl 3980 nM
CC1CCN(c2ccc(-c3ccc(NC(=O)c4ccco4)cc3)nn2)CC1 3550 nM
CCCc1cc(C(=O)Nc2ccc(Cl)cn2)cs1 447 nM
